# Granule exo inh – blocks lytic granule exocytosis; TALL-104 LAMP-1 surface exposure, flow cytometry; cells stimulated with thapsigargin and PMA; inhibition, % at 10 µM; hit rate 0.66% among 360,000; AID 651702;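 active means inhibition above about 55%, limit read from the data; inconclusive means no clear call, values can overlap the other calls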
# m5-HT2A agonist – activates the mouse 5-HT2A serotonin receptor; CHO-K1 mHTR2A beta-arrestin complementation, luminescence; percent of 30 µM serotonin response; activation, % at 7.6 µM; hit rate 0.66% among 360,000;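 active means activation above a run cutoff, the mean activation of all tested compounds plus 3 SD, cut at about 14% in these data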
# MEX-5 binding – C. elegans MEX-5 TCR-2 RNA binding activity | Q9XUB2 | MEX-5/FITC-TCR2 RNA binding, fluorescence polarization; active compounds read low | activity score (negative = inhibition of binding), % at 10 µM | hit rate 0.38% among 300,000 | AID 1832;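 active means inhibition past about -25% in most replicates, and total fluorescence under double the plate's negative control median, limit read from the data; inconclusive means replicates evenly split on the limit, or fluorescence at least double controls; inactive means too little inhibition in most replicates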
# Target sequence (Q9XUB2 whole entry, looked up): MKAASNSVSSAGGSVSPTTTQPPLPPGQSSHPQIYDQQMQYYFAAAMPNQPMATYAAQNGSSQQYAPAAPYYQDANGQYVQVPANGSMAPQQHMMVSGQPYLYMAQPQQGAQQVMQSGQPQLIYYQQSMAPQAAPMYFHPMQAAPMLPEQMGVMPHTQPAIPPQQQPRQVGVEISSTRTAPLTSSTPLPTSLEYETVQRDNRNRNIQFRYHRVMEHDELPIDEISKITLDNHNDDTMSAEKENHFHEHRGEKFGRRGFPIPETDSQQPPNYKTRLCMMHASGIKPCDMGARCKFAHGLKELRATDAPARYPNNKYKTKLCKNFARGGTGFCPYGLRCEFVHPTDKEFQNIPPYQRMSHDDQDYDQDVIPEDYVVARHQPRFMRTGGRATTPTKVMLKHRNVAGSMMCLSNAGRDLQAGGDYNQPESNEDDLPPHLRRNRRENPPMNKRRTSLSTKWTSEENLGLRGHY
# V-ATPase pH – yeast V-ATPase proton transport regulation by pHLuorin; response, % at 10 µM; S. cerevisiae, pHLuorin cytosolic pH fluorescence; hit rate 0.37% among 350,000; in the data active means response mostly above about 7.3%, no sharp cut-off; inactive means mostly below about 5.4%; further: actives read high
# JMJD2C inh – human JMJD2C demethylase inhibition. hit rate 0.069% among 330,000. GST-JMJD2C(1-420) H3K9me3 demethylation, DELFIA europium. inhibition, % at 2.35 µM. AID 2099;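 active means more than half of a compound's replicate wells show inhibition beyond 50%, single wells judged on their own value; inconclusive means some, but no more than half, of replicates pass 50% inhibition; inactive means no replicate passes 50% inhibition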;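 further: signal counts dimethyl H3K9 product captured on neutravidin plate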
# VLA-4 inh – inhibition in a human VLA-4 binding assay. P13612. VLA-4 expressing cells, ligand binding flow cytometry. inhibition, % (about 7 µM as worked out from the volumes in the protocol). hit rate 0.2% among 330,000. AID 2557; in the data active means inhibition above about 50%
# VLA-4 allo CP – human VLA-4 allosteric modulation in cherry picked compounds. AID 2813. inhibition, % at 6.7 µM. hit rate 2% among 1,300. shares compounds with VLA-4 inh. U937 cells, HUTS-21 LIBS mAb binding, flow cytometry; LDV ligand present at threefold Kd; in the data active means inhibition above about 40%
# Hits are given with their value; . = inactive; ? = inconclusive; / = no result given. Hits are enriched below; roughly 2.2% of the tested compounds scored in any of these assays.
SMILES,Granule exo inh,m5-HT2A agonist,MEX-5 binding,V-ATPase pH,JMJD2C inh,VLA-4 inh,VLA-4 allo CP
CC(C)CNC(=O)C1(C)CCCN1C(=O)c1cc2ccccc2s1 (centres undefined),.,.,/,/,/,/,/
COc1ccc(OC)c(S(=O)(=O)NCC(c2ccco2)S(=O)(=O)c2ccccc2)c1 (centres undefined),.,.,.,.,.,76.2,.
CCOc1c(OC)cccc1C1CC(=O)Nc2cc(OC)c(OC)cc21 (centres undefined),.,.,.,.,.,.,.
CCn1c(SCC(=O)NCC2CCCO2)nnc1-c1c[nH]c2ccccc12 (centres undefined),.,.,.,.,.,.,/
O=C(NN1C(=O)c2ccccc2NC1c1ccco1)c1ccc([N+](=O)[O-])cc1 (centres undefined),.,.,.,.,.,.,/
O=C(NNC(=O)c1ccccc1Br)c1cnccn1,.,.,/,.,.,.,/
NS(=O)(=O)c1cccc(NC(=O)Nc2ccccc2)c1,.,.,.,.,.,.,.
CCCCc1nnc(SCC(=O)NC2CCCCC2)n1C,.,.,.,.,.,.,/
Cc1cc(C)cc(-n2c(SC(C)C(=O)NCc3ccc4c(c3)OCO4)nc3ccccc3c2=O)c1 (centres undefined),.,.,.,.,.,.,/
S=C(NCCCN1CCOCC1)N1CCN(c2nc(-c3ccccc3)cs2)CC1,.,.,.,.,.,.,/
CCn1c(SCC(=O)Nc2nc(C)cs2)nnc1C(NC(=O)c1ccccc1Cl)C(C)C (centres undefined),.,.,.,.,.,.,.
CCCC(=O)OC(C(=O)Nc1cc(C(F)(F)F)ccc1Cl)c1ccccc1 (centres undefined),.,.,.,.,?,.,/
O=C(NCC1OCCc2ccccc21)c1ccc(NC(=O)c2ccccc2Cl)cc1 (centres undefined),.,.,.,.,.,.,/
CCOC(=O)C(=Cc1ccc(Br)cc1)C(=O)OCC,.,.,.,.,.,.,/
C/C(=N\Nc1ccc([N+](=O)[O-])cc1[N+](=O)[O-])c1cccnc1,.,.,.,.,.,.,.
CC(C)CCn1c(C(C)O)nc2ccccc21 (centres undefined),.,.,/,.,.,87,.
COc1cc2c(c(OC)c1)C(c1ccncc1)CC(=O)N2 (centres undefined),.,.,/,.,.,.,/
Cc1cc(C(=O)NNCc2ccccc2)no1,.,.,/,.,/,56,.
O=C(Nc1cccc(F)c1)c1ccc(Cn2cc([N+](=O)[O-])cn2)o1,.,.,.,.,.,.,/
CCCNC(=S)N1CCN(c2nc(C)nc3sc4c(c23)CCCC4)CC1,.,.,.,.,.,.,/
CCN(CC)S(=O)(=O)c1ccc(N2CCOCC2)c(NC(=O)c2cc(=O)[nH]c3ccccc23)c1,.,.,.,.,.,51,.
CCc1noc(C)c1C(=O)Nc1cc(Cl)ccc1N1CCCC1,.,.,.,.,.,.,/
Cn1c(=Nc2ccc(N3CCOCC3)cc2)ccc2ccccc21,.,.,.,.,.,.,/
COc1ccccc1NC(=O)Nc1cnccn1,.,.,.,.,.,54,.
C/C(=N\NC(=O)c1cccc(Br)c1)c1cccnc1,.,.,.,.,.,.,/
SMILES,Granule exo inh,m5-HT2A agonist,MEX-5 binding,V-ATPase pH,JMJD2C inh,VLA-4 inh,VLA-4 allo CP
COc1cc(CC(=O)OCC(=O)c2ccc3c(c2)OCCO3)cc(OC)c1OC,.,.,.,/,.,91,.
CCCc1cc(=O)[nH]c(SCC(=O)Nc2ccc(OC)c(S(=O)(=O)N3CCCCC3)c2)n1,.,.,/,.,.,.,/
COc1ccc(S(=O)(=O)NCc2nc3nc(C)cc(C)n3n2)cc1OC,.,.,.,.,.,.,/
Cc1cccc(-n2c(Cc3cc(=O)[nH]c(=O)[nH]3)nnc2SCC(=O)N2CCCCC2)c1,.,.,.,.,.,54,.
CCCc1nnc(NC(=O)c2cccc(OC)c2)s1,.,.,.,.,.,.,/
O=C1C[C@@H]2c3c(cccc3CN1Cc1ccccc1F)C[C@@H](O)[C@H]2O,.,.,/,.,/,/,/
CCOC(=O)N1CCN(c2nc(C)c3c(n2)CC(C)CC3=O)CC1 (centres undefined),.,.,.,.,.,52.7,.
CCOC(=O)c1c(NC(=O)CCS(=O)(=O)c2ccccc2)sc2c1CC(C)(C)NC2(C)C,.,.,.,.,.,.,/
O=C(CCc1nnc2ccc(NCc3ccco3)nn12)Nc1ccc(F)cc1,.,.,.,.,.,.,/
O=S(=O)(c1ccc(Cl)cc1)N1CCN(C2CCN(Cc3ccccc3)CC2)CC1,.,.,.,.,.,.,/
CCOC(=O)[C@]12CCC=C1N(Cc1ccc3c(c1)OCO3)C(=O)[C@H](CC(=O)N1CCOCC1)C2,.,.,/,/,/,/,/
Cc1cc(/C=C(/C#N)C(=O)Nc2ccccc2)c(C)n1-c1cccnc1,.,.,.,.,.,94,.
Cc1ccccc1CNC(=O)c1ccc2nc(N3CCOCC3)sc2c1,.,.,.,.,.,.,.
O=C(c1ccc(-c2ccc([N+](=O)[O-])cc2)o1)N1CCN(S(=O)(=O)c2cccs2)CC1,.,.,/,.,.,.,/
COc1ccc(C(=O)OCC(=O)Nc2cc(C)c(C)cc2[N+](=O)[O-])cc1,.,.,.,.,.,54,.
Cc1ccccc1-n1c(SCC(=O)N2CCN(c3ccccc3)CC2)nnc1-c1ccncc1,.,.,.,.,.,50,.
O=C(CN(CC1CCCO1)C(=O)c1nsc(Cl)c1Cl)NC1CCCC1 (centres undefined),.,.,.,.,.,57,.
COC(=O)/C=C1\SC(=NC(=O)c2ccc(C)cc2)NC1=O,.,.,.,.,.,51,.
CC(C)(C)c1ccc(C(=O)N2CCC2(C)C(=O)Nc2cccc3ccccc23)cc1 (centres undefined),.,.,/,/,/,/,/
CCN(Cc1nc(-c2ccccc2)no1)C(=O)c1ccco1,.,.,.,.,.,.,/
CCO[C@@H]1OC(C(=O)Nc2ccccc2)=C[C@H](C)[C@H]1CCCO,.,.,.,.,.,.,.
COc1cc2sc(-c3ccccc3OC)c(-c3ccc(OCCN4CCOCC4)cc3)c2cc1OC,.,.,/,.,/,/,.
Cc1ccccc1-n1c(=O)cc(N2CCCCCC2)[nH]c1=O,.,.,.,.,.,.,/
CCC(=O)N(Cc1ccc(S(N)(=O)=O)cc1)C1CC(=O)N(c2ccc(OC)cc2)C1=O (centres undefined),.,.,.,.,.,.,.
Cc1ccccc1CC(=O)N1CCN(C(=O)c2ccco2)CC1,.,.,.,.,.,.,/
COc1ccc(OC)c(/C=N/NC(=O)c2ccc(=O)[nH]n2)c1,.,.,.,.,.,.,/
O=C(c1ccc([N+](=O)[O-])cc1)N1CCN(C(=O)c2ccco2)CC1,.,.,.,.,.,.,/
COc1cccc(C(=O)O/N=C(\N)c2ccc(C)cc2)c1,.,.,.,.,.,.,.
